Experimental data: PubChem BioAssay (Tox21)
Results filed as inconclusive are left out. Active and inactive are the calls of the source. The call rests on the fitted dose curve; in most records, active means well fitted cell-killing curve with a large enough effect in the repeat runs; inconclusive means weak or mixed curves, or effect the other way; inactive means no such curve, though single readings can be large or run the other way.

test: qHTS assay to identify small molecule agonists of the estrogen receptor alpha (ER-alpha) signaling pathway in the presence of an antagonist - cell viability counter screen (AID 1259386); conditions: VM7Luc4E2 viability, CellTiter-Fluor fluorescence, 22 h; series mostly up to 92.4 µM;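 further: cells exposed to compounds for 22 h at 37 °C before the viability read; nearly all actives have a fitted effect of over 30% in size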
Source text: National Center for Advancing Translational Sciences [NCATS]
NIH Chemical Genomics Center [NCGC]
U.S. Environmental Protection Agency [EPA]
National Institutes of Environmental Health Sciences [NIEHS]
National Toxicology Program [NTP]
U.S. Food and Drug Administration [FDA]
Estrogen receptor (ER), a member of nuclear hormone receptor plays an important role in development, metabolic homeostasis and reproduction. Two subtypes of ER, ER-alpha and ER-beta, have similar expression patterns with some uniqueness in both types. Endocrine disrupting chemicals (EDCs) and their interactions with steroid hormone receptors like ER causes disruption of normal endocrine function. Therefore, it is important to understand the effect of environmental chemicals in ER signaling pathway. For identifying ER agonists, VM7Luc4E2 cell line has been used in the current assay.
VM7Luc4E2 cell line (provided by Denison MS, University of California) endogenously expresses full-length ER-alpha and is stably transfected with a plasmid containing four estrogen responsive elements (ERE) upstream of a luciferase reporter gene. This current screening for measuring luciferase reporter gene activity using VM7Luc4E2 cells against Tox21 10K library collection is a confirmation study on agonist mode screening in presence of ER-antagonist (ICI-182,780) at 10.0nM final concentration. The cytotoxicity of the compounds was tested in parallel by measuring the cell viability using CellTiter-Fluor assay system (Promega, Madison, WI) in the same wells.
Tox21 Assay Protocol Summary:
VM7Luc4E2 cells were cultured in phenol red free assay medium containing 10% charcoal stripped FBS for 5 days prior to the assay. The cells were dispensed at 4,000 cells in 4uL of assay medium per well into white wall/solid-bottom 1536-well plates (Corning Life Sciences, Corning, NY) using a Multidrop Combi (Thermo Fisher Scientific Inc., Waltham, MA) dispenser. After the assay plates were incubated at 37C and 5% CO2 for 24hr, 1uL of 10.0nM (final concentration) ICI-182,780 or assay buffer was added using two separate tips of Flying Reagent Dispenser (FRD, Aurora Discovery, San Diego, CA). Then 23nL of compounds dissolved in DMSO at 15 concentrations and positive controls or DMSO only was transferred to the assay plates by a Pintool station (Wako, San Diego, CA). The assay plates were incubated at 37C and 5% CO2 for 22hr. After 21hr incubation at 37C, 1uL/well CellTiter-Fluor reagent (Promega Corporation, Madison, WI) was added to each well using FRD and after 1hr incubation at 37C and 5% CO2, the fluorescence signal was measured on ViewLux plate reader (PerkinElmer, Shelton, CT).
On the % scale 0 is the no-effect control and ±100 the full control effect.

| SMILES | outcome | activity change, negative = cytotoxicity |
| --- | --- | --- |
| CCO[Si](CC(C)C)(OCC)OCC | inactive | – |
| COc1ccccc1N1CCN(CC(O)COc2cc(OC)c(OC)c(OC)c2)CC1 (stereo not given) | inactive | – |
| NS(=O)(=O)c1cc2c(cc1C(F)(F)F)NCNS2(=O)=O | inactive | – |
| Cc1ccccc1OCC(=O)O | inactive | – |
| CCOC(=O)[C@H](CCc1ccccc1)N[C@H]1CS[C@H](c2cccs2)CN(CC(=O)O)C1=O | inactive | – |
| CCC(=O)OCCOc1ccccc1 | inactive | – |
| O=C[C@@H](O)[C@H](O)[C@H](O)CO | inactive | – |
| COC(=O)c1ccc(C(=O)O)cc1 | inactive | – |
| COC(=O)c1cc(Cl)c(NC(C)=O)cc1OC | inactive | – |
| CCOC(=O)c1ccc(N(C)C)cc1 | inactive | – |
| N[C@H]1C(O)O[C@H](CO)[C@@H](O)[C@@H]1O (stereo not given in full) | inactive | – |
| N#Cc1cc(NC(=O)C(=O)O)c(Cl)c(NC(=O)C(=O)O)c1 | inactive | – |
| CC(C)(Sc1cc(C(C)(C)C)c(O)c(C(C)(C)C)c1)Sc1cc(C(C)(C)C)c(O)c(C(C)(C)C)c1 | inactive | – |
| N#Cc1ccccc1C#N | inactive | – |
| CC(C)(C)C(=O)NCCCC(=O)O | inactive | – |
| O=C(O)/C=C(\CC(=O)O)C(=O)O | inactive | – |
| CCOC(=O)CC | inactive | – |
| CCCCC(CC)CCC(CC(C)C)OS(=O)(=O)O (stereo not given) | inactive | – |
| CC(CC(=O)Cl)CC(C)(C)C (stereo not given) | inactive | – |
| C=COCCCCO | inactive | – |

| SMILES | outcome | activity change, negative = cytotoxicity |
| --- | --- | --- |
| CCCC(=O)C(CC)Sc1ccoc1C (stereo not given) | inactive | – |
| N=C(N)N1CCc2ccccc2C1 | – | -0.402% [at 8.39 µM] (inactive) |
| CCCc1ncc(C(=O)O)s1 | inactive | – |
| BrCCOc1ccccc1 | inactive | – |
| OCCC(F)(F)C(F)(F)C(F)(F)C(F)(F)C(F)(F)C(F)(F)F | inactive | – |
| C[C@@H]1CCC[C@H](C)N1CCCC(O)(c1ccccc1)c1ccccn1 (stereo not given in full) | inactive | – |
| Nc1ccc(C(=O)NCC(=O)O)cc1 | inactive | – |
| CC(C)OCCO | inactive | – |
| COC(=O)N/N=C/c1c[n+]([O-])c2ccccc2[n+]1[O-] | inactive | – |
| CCCCC(O)/C=C(C)/C=C/C=C/C(=O)N1CCCC1=O (stereo not given) | inactive | – |
| CC(C)(C)OC(=O)c1ccccc1C(=O)O | inactive | – |
| CCCCCC(CC)OC(=O)CCCOc1ccc(Cl)cc1Cl (stereo not given) | inactive | – |
| CCOCCOCCOC(C)=O | inactive | – |
| CC(C)C[P+](C)(CC(C)C)CC(C)C | inactive | – |
| COc1ccc2cc(CCC(C)=O)ccc2c1 | inactive | – |
| CCc1ccc(CC)cc1 | inactive | – |
| CC(C)=CCC/C(C)=C\C#N | inactive | – |
| CN(C)CCC[C@@]1(c2ccc(F)cc2)OCc2cc(C#N)ccc21 | inactive | – |
| CCCCNCC | inactive | – |
| CNCCc1ccccn1 | inactive | – |
